# Reference: PubChem BioAssay (EPA / NIEHS)
# Inconclusive results are not listed. Activity calls are given as the source filed them. How the source made its calls, unless noted: active means hit-call score of the fitted dose curve at least 0.9, where 1 is the maximum; inconclusive means response in the unintended direction; inactive means score below 0.9.
# Legend:
# [1] = Tanguay_ZF_120hpf_SWIM_legacy: (Legacy) Oregon State University Tanguay Lab 120 Hour Post-fertilization zebrafish Assay for Swim Bladder Malformation (AID 2283654);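 further: swim bladder malformation in each larva scored yes or no under brightfield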
# In short: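 Tropical 5D embryos dechorionated at 4 hpf; 1 embryo/well from 6 hpf; static, sealed, dark exposure at 28C until 120 hpf; final DMSO 0.64%; 5uM trimethyltin chloride positive control; swim bladder defect recorded yes/no; dead embryos not scored.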
# [2] = Tanguay_ZF_120hpf_TRUN_legacy: (Legacy) Oregon State University Tanguay Lab 120 Hour Post-fertilization zebrafish Assay for Truncated Body (AID 2283655)
# In short: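 5D wild-type larvae; pronase dechorionation; static exposure 6→120 hpf, 28C; DMSO 0.64% final; 5uM trimethyltin chloride positive control. Readout: presence/absence of truncated body, analyzed relative to DMSO.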
# [3] = Tanguay_ZF_120hpf_NC_legacy: (Legacy) Oregon State University Tanguay Lab 120 Hour Post-fertilization zebrafish Assay for Notochord and Tail Malformation (AID 2283656)
# In short: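 Binary notochord-distortion calls, made by brightfield inspection, form the read-out; activity is fitted in the positive direction against DMSO. Exposure ran statically from 6 to 120 hpf at 28C with 0.64% DMSO.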
# [4] = tested on: Thyroperoxidase (TPO), gene 54314; test: CCTE_Simmons_AUR_rTPO: CCTE's Amplex UltraRed Assay for Thyroperoxidase (TPO) Inhibition, Simmons Lab (AID 2283662);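 on AC50: potency for loss of signal meaning inhibition of peroxidase activity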
# In short: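 Rat thyroid microsomes (5 ug protein) with 25 uM Amplex UltraRed and 300 uM H2O2 in 200 mM phosphate buffer, 30 min at 37C in dark; fluorescence 544/590 nm. Eight concentrations, 5 nM–87.5 uM final, 0.5% DMSO, triplicate biological replicates.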
# [5] = Tanguay_ZF_120hpf_TR_legacy: (Legacy) Oregon State University Tanguay Lab 120 Hour Post-fertilization zebrafish Assay for Touch Response (AID 2283667)
# In short: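 Binary touch-response call at 120 hpf, analysed as gain of signal versus DMSO baseline. Wild-type 5D larvae, static exposure at 28C, 0.64% DMSO final; 5uM trimethyltin chloride as positive control.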
# [6] = read-out: ABC Transporter (ABCB1), ABCB1 (gene 5243); test: CLD_ABCB1_6hr: CellzDirect (CLD) Gene Expression Assay for ABC Transporter (ABCB1) at 6 hours (AID 2283659);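 further: hits raise ABCB1 transcript above the DMSO vehicle baseline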
# In short: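 ABCB1 transcript measured by quantitative nuclease protection assay, chemiluminescent read-out, 6 h after dosing human hepatocyte cultures (0.2% DMSO vehicle, daily redosing). Activity fitted as increase over DMSO baseline; cytotoxicity flagged by phase-contrast morphology.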
# [7] = read-out: xenobiotic metabolism (CYP1A1), CYP1A1 (gene 1543); test: CLD_CYP1A1_6hr: CellzDirect (CLD) Gene Expression Assay for xenobiotic metabolism (CYP1A1) at 6 hours (AID 2283661);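 on AC50: potency for transcript induction above DMSO vehicle baseline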
# In short: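 Read-out 6 h post-dose: qNPA chemiluminescent quantitation of transcript induction against 0.2% DMSO. Cells were cultured primary human hepatocytes from two separate donor preparations; phase-contrast morphology annotated apparent cytotoxicity.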
# [8] = read-out: xenobiotic metabolism (CYP1A2), CYP1A2 (gene 1544); test: CLD_CYP1A2_6hr: CellzDirect (CLD) Gene Expression Assay for xenobiotic metabolism (CYP1A2) at 6 hours (AID 2283663);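 on AC50: potency is for induction meaning a rise in mRNA above DMSO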
# In short: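 mRNA levels quantified by quantitative nuclease protection assay with chemiluminescence, 6 h after dosing human primary hepatocyte cultures (two donors) across several concentrations, vehicle 0.2% DMSO. Induction fitted upward versus DMSO; phase-contrast cytotoxicity annotated.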
# [9] = read-out: alkyl and aryl transferase (GSTA2), GSTA2 (gene 2939); test: CLD_GSTA2_6hr: CellzDirect (CLD) Gene Expression Assay for alkyl and aryl transferase (GSTA2) at 6 hours (AID 2283666)
# In short: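 GSTA2 transcript induction at 6 h, quantified by nuclease protection (qNPA) with chemiluminescent detection, in human liver primary hepatocytes exposed to several compound concentrations with 0.2% DMSO as baseline; phase-contrast morphology annotated apparent cytotoxicity.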
# [10] = read-out: sulfotransferase (SULT2A), SULT2A1 (gene 6822); test: CLD_SULT2A_6hr: CellzDirect (CLD) Gene Expression Assay for sulfotransferase (SULT2A) at 6 hours (AID 2283669);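 further: hits raise transcript level above the DMSO vehicle baseline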
# In short: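 Measured 6 h after dosing, SULT2A1 mRNA in human hepatocyte lysates was quantified by S1 nuclease protection with chemiluminescent detection. Increases fitted against 0.2% DMSO vehicle baseline; phase-contrast cytotoxicity recorded yes/no.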
# [11] = read-out: glucuronosyltransferase (UGT1A1), UGT1A1 (gene 54658); test: CLD_UGT1A1_6hr: CellzDirect (CLD) Gene Expression Assay for glucuronosyltransferase (UGT1A1) at 6 hours (AID 2283672)
# In short: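 UGT1A1 mRNA induction, read by quantitative nuclease protection assay, 6 h after dosing primary human hepatocytes (two donors, 0.2% DMSO vehicle). Gain of signal fitted relative to vehicle.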
# [12] = read-out: xenobiotic metabolism (CYP1A1), CYP1A1 (gene 1543); test: CLD_CYP1A1_24hr: CellzDirect (CLD) Gene Expression Assay for xenobiotic metabolism (CYP1A1) at 24 hours (AID 2283673);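 further: CYP1A1 mRNA level by quantitative nuclease protection with chemiluminescence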
# In short: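 Transcript levels were read at 24 h by qNPA chemiluminescence in human liver primary cells. Cells got daily fresh dosing at multiple concentrations (vehicle 0.2% DMSO). Induction fitted upward against DMSO; phase-contrast cytotoxicity annotated.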
# [13] = read-out: solute carrier (SLC22A6), SLC22A6 (gene 9356); test: LTEA_HepaRG_SLC22A6: Life Technologies and Expression Analysis (LTEA) Assay for solute carrier (SLC22A6) using HepaRG (AID 2283653; active means hit-call score of the fitted dose curve at least 0.9, where 1 is the maximum; inactive means score below 0.9); settings: mRNA level, 48 h; actives raise or lower the signal
# In short: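 This endpoint tracks SLC22A6 mRNA induction or suppression in human HepaRG cultures after 48 h dosing, concentrations reaching 100 uM. Values derive from bidirectional fitting against DMSO controls.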
# [14] = read-out: solute carrier (SLC10A1), SLC10A1 (gene 6554); test: LTEA_HepaRG_SLC10A1: Life Technologies and Expression Analysis (LTEA) Assay for solute carrier (SLC10A1) using HepaRG (AID 2283657; active means hit-call score of the fitted dose curve at least 0.9, where 1 is the maximum; inactive means score below 0.9); settings: mRNA level, 48 h; actives raise or lower the signal
# In short: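 HepaRG, 48 h exposure, 8-pt half-log curve from 100 uM in 0.5% DMSO, duplicates. Read-out: TaqMan qRT-PCR of SLC10A1 mRNA, normalized to three housekeeping genes. Gain/loss fit vs DMSO baseline.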
# [15] = read-out: matrix metalloproteinase-1 (MMP1), MMP1 (gene 4312); test: LTEA_HepaRG_MMP1: Life Technologies and Expression Analysis (LTEA) Assay for matrix metalloproteinase-1 (MMP1) using HepaRG (AID 2283658; active means hit-call score of the fitted dose curve at least 0.9, where 1 is the maximum; inactive means score below 0.9); settings: mRNA level, 48 h; actives raise or lower the signal
# In short: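 Bidirectional concentration-response fitting relative to 0.5% DMSO gives the endpoint, derived from MMP1 mRNA levels (qRT-PCR) in human HepaRG cells treated 48 h with chemicals up to 100 uM.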
# [16] = read-out: Cytochrome P450 (CYP24A1_1), CYP24A1 (gene 1591); test: LTEA_HepaRG_CYP24A1_1: Life Technologies and Expression Analysis (LTEA) Assay for Cytochrome P450 (CYP24A1_1) using HepaRG (AID 2283671; active means hit-call score of the fitted dose curve at least 0.9, where 1 is the maximum; inactive means score below 0.9); settings: mRNA level, 48 h; actives raise or lower the signal
# In short: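 Readout is CYP24A1 transcript level by qRT-PCR, normalized to three housekeeping genes, with gain or loss of signal fitted against 0.5% DMSO. Human HepaRG cells received compound for 48 h at up to 100 uM.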
# [17] = read-out: Broad substrate specificity ATP-binding cassette transporter ABCG2 (Homo sapiens) (UniProt Q9UNQ0); test: CLD_ABCG2_6hr: CellzDirect (CLD) Gene Expression Assay for ABC Transporter (ABCG2) at 6 hours (AID 2283660)
# In short: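 ABCG2 mRNA induction measured by qNPA chemiluminescence in human primary hepatocyte cultures, 6 h post-dose. Chemicals tested at several concentrations against a 0.2% DMSO vehicle; positive-direction fit relative to DMSO.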
# [18] = read-out: organic anion transporter (SLCO1B1), SLCO1B1 (gene 10599); test: CLD_SLCO1B1_6hr: CellzDirect (CLD) Gene Expression Assay for organic anion transporter (SLCO1B1) at 6 hours (AID 2283668);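 further: active means mRNA induction above DMSO baseline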
# In short: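 SLCO1B1 mRNA induction measured 6 h after dosing by quantitative nuclease protection with chemiluminescent read-out, in human primary hepatocyte cultures given chemicals at several concentrations (vehicle 0.2% DMSO). Increase over DMSO baseline fitted; morphology-based cytotoxicity annotated yes/no.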
# Chain of Broad substrate specificity ATP-binding cassette transporter ABCG2 (Homo sapiens) (Q9UNQ0 whole entry, looked up): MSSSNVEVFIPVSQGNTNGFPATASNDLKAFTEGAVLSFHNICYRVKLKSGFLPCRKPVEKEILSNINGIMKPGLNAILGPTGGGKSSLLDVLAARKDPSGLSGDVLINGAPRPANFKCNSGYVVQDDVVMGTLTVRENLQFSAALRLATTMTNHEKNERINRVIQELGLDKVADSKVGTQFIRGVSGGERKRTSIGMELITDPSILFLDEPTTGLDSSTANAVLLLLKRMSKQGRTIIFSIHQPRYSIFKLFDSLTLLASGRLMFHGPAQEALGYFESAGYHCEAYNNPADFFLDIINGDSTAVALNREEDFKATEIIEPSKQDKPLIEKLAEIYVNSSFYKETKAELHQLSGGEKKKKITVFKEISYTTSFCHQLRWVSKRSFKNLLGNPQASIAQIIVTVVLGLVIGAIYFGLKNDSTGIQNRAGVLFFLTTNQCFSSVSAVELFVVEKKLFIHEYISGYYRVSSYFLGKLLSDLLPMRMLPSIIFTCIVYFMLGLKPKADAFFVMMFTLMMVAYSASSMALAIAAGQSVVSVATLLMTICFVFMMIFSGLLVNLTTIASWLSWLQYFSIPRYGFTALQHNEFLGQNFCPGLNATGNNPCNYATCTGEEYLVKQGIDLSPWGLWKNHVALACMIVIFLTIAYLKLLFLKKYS
smiles,measurement,setting,value
CC(c1ccc(O)cc1)(c1ccc(O)cc1)c1ccc(O)cc1,outcome,[1],inactive
same,outcome,[2],inactive
same,outcome,[3],inactive
same,AC50,[4],1.41 µM (active)
CCC(C)(c1ccc(O)cc1)c1ccc(O)cc1,AC50,[1],43.1 µM (active)
same,AC50,[2],46.6 µM (active)
same,AC50,[4],1.86 µM (active)
same,AC50,[5],42.4 µM (active)
CCNc1nc(NC(C)C)nc(SC)n1,outcome,[1],inactive
same,outcome,[2],inactive
same,outcome,[3],inactive
same,outcome,[6],inactive
same,AC50,[7],1.42 µM (active)
same,AC50,[8],0.262 µM (active)
same,outcome,[9],inactive
same,outcome,[5],inactive
same,outcome,[10],inactive
same,outcome,[11],inactive
same,AC50,[12],3.97 µM (active)
Oc1c(Cl)c(Cl)c(Cl)c(Cl)c1Cl,outcome,[2],inactive
same,outcome,[3],inactive
same,AC50,[4],8.93 µM (active)
same,outcome,[5],inactive
CCCCCCCCCc1ccc(O)cc1,outcome,[13],inactive
same,outcome,[2],inactive
same,outcome,[3],inactive
same,outcome,[14],inactive
same,outcome,[15],inactive
same,AC50,[4],10.5 µM (active)
same,outcome,[5],inactive
same,outcome,[16],inactive
Cc1cccc([N+](=O)[O-])c1,outcome,[1],inactive
same,outcome,[2],inactive
same,outcome,[3],inactive
same,outcome,[5],inactive
CCC(=O)O[C@H]1CC[C@H]2[C@@H]3CCC4=CC(=O)CC[C@]4(C)[C@H]3CC[C@]12C,outcome,[1],inactive
same,outcome,[2],inactive
same,outcome,[3],inactive
same,outcome,[4],inactive
same,outcome,[5],inactive
O=C(N[C@H]1CN2CCC1CC2)c1cc2ccoc2cn1,outcome,[2],inactive
same,outcome,[3],inactive
C1CC2OC2CC1C1CO1 (stereo not given),outcome,[1],inactive
same,outcome,[2],inactive
same,outcome,[3],inactive
Cc1ccccc1CO[C@@H]1C[C@@]2(C(C)C)CC[C@]1(C)O2,outcome,[2],inactive
same,outcome,[3],inactive
same,outcome,[6],inactive
same,outcome,[17],inactive
same,outcome,[7],inactive
same,AC50,[4],28 µM (active)
same,outcome,[8],inactive
same,outcome,[9],inactive
same,outcome,[5],inactive
same,outcome,[18],inactive
same,outcome,[10],inactive
same,outcome,[11],inactive
same,outcome,[12],inactive
CCCCCCOC(=O)c1ccccc1C(=O)OCCCCCC,outcome,[2],inactive
same,outcome,[3],inactive
